Kir21 inh – inhibitors of mouse Kir2.1 inward-rectifier potassium channel; HEK293-Kir2.1, FluxOR thallium flux fluorescence; stronger effect = lower value; hit rate 0.85% among 310,000; B-score at 10 µM; AID 1672;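 active = fluorescence ratio B-score at or below minus 3 SD of library scores, with starting-brightness B-score within 2 SD, cut at about -4.2 in these data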;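 note: channel flux triggered by added potassium and thallium sulfate stimulus; B-score of peak minus minimum fluorescence over baseline after thallium stimulus; more negative B-score means stronger Kir2.1 block with less thallium influx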
CHT PAM – allosteric activators of human choline transporter CHT | Q9GZV3 | CHT-expressing cells, membrane potential dye, choline EC20; stronger effect = higher value; LV-AA mutant CHT in HEK293 cells | B-score at 10 µM | hit rate 0.49% among 310,000 | AID 488977;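 active = initial fluorescence not abnormally high and integrated response B-score, plate-corrected, over 3 SD above library mean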
ANO1 activ – activators or potentiators of mouse TMEM16A chloride channel. Q8BHY3. HEK293 TMEM16A/YFP-H148Q/I152L, iodide quench fluorescence; stronger effect = lower value. B-score at 10 µM. hit rate 0.3% among 340,000;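 active = fluorescence-ratio B-score plate-corrected deviation score at least 3 library SD below zero, with starting fluorescence score within 5 deviations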;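 note: channel opened by trigger with iodide after compound preincubation; score built on the fluorescence ratio of max minus min over baseline; more negative score means more quench and so TMEM16A activation or potentiation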
Target sequence (Q8BHY3 whole entry, looked up): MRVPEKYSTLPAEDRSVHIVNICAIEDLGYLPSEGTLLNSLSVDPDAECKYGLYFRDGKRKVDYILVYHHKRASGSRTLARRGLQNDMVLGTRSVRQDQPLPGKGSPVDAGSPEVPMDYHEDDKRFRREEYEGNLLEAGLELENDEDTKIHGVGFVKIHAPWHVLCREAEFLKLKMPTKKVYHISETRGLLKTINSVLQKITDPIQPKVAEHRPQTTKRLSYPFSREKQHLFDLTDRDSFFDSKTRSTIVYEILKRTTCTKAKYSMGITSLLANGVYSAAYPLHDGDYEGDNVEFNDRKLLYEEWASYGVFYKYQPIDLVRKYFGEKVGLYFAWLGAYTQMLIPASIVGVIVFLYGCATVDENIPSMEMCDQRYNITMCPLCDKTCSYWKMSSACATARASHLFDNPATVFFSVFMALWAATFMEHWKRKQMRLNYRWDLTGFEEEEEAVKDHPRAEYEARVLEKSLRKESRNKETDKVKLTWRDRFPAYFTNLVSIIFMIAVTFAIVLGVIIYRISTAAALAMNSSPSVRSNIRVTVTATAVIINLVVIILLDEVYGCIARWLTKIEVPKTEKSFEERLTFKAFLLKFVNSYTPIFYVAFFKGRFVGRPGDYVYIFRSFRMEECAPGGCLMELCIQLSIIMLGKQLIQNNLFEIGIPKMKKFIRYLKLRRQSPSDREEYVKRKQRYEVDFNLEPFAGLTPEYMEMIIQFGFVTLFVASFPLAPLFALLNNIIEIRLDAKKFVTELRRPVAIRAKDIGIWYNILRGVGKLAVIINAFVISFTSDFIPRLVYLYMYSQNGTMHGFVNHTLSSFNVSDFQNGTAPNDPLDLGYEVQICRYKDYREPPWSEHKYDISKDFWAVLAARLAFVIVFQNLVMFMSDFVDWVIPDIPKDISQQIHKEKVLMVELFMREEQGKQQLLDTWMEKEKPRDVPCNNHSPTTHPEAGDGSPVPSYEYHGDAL
CHT block – inhibitors of human choline transporter CHT | CHT-expressing cells, membrane potential dye, choline response; stronger effect = lower value | hit rate 0.86% among 310,000 | AID 488975 | B-score at 10 µM;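 active = B-score over 3 SD under the library average, and starting fluorescence ratio not unusually high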;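 note: choline stimulus applied at its EC90 after an EC20 pre-addition; B-score computed on integrated fluorescence ratio after choline addition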
Rce1 inh – blocks yeast Ras-converting enzyme; hit rate 0.27% among 290,000; yeast membranes, quenched prenylated peptide cleavage fluorescence; calls only; Q03530;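 active = fall in fluorescence gain of 50% or more versus controls, with final raw signal at or below 3038400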;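 note: plate controls were neutral control wells for no effect and wells lacking membranes for full effect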
ANO1 block – blocks the mouse calcium-activated chloride channel TMEM16A. HEK293 TMEM16A/YFP iodide influx fluorescence, ionomycin. normalized B-score (activity score, 25-100; higher = stronger inhibition) at 10 µM. hit rate 1.2% among 310,000. AID 588511;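 active = ratio plate-corrected score three or more library SD toward inhibition, starting fluorescence score within five deviations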;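 note: score derived from kinetic fluorescence span divided by baseline fluorescence per well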
CHT inh conf – human CHT inhibition, confirmatory screen; shares compounds with CHT block; CHT activity remaining % of control (stronger effect = lower value), % at 10 µM; CHT-expressing cells, choline membrane potential dye; LV-to-AA substituted CHT, HEK293 cells; hit rate 70% among 2,400;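 active = choline transporter activity left, mean of duplicates at 10 µM, below buffer-only control mean minus 3 SD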;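 note: depolarization triggered by choline at its EC90 following an EC20 pre-addition; 0% = hemicholinium-3 full block and 100% = buffer-only control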
HEK293 CHT ctr – counter-screen for CHT inhibitors: effect in parental HEK293 cells | shares compounds with CHT block | membrane potential dye, choline response; active = decrease or increase beyond buffer ±3SD | membrane potential ratio readout (active if shifted either direction beyond buffer ±3SD; no single direction) at 10 µM | hit rate 4% among 2,400 | AID 493222;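 note: parental cells lack the transporter so any hit is non-specific; ratio is peak minus trough fluorescence over baseline after EC90 choline challenge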
Numbers without * were called inactive; i = inactive; · = no result shown. Only some compounds are listed: those with a hit (about 3.2% of all), similar ones and a draw of the others.

SMILES	Kir21 inh	CHT PAM	ANO1 activ	CHT block	Rce1 inh	ANO1 block	CHT inh conf	HEK293 CHT ctr
CS(=O)(=O)C1=NSC2=NC(=O)/C(=C\c3ccc(OS(=O)(=O)c4ccccc4)cc3)C(=N)N21	1.22	i	i	-6.57*	i	i	57.9%*	i
c1ccc(CC(Nc2ccccn2)c2ccccc2)cc1 (configuration not stated)	-3.03	i	i	i	i	i	·	·
C#CCOC(=O)Nc1cccn(Cc2c(Cl)cccc2Cl)c1=O	-0.22	i	i	-5.05*	i	i	i	i
CCSc1nnc2n1C(C)(C)Cc1ccccc1-2	-1.24	i	i	-5.02*	i	i	40.8%*	i
CCCc1nnc(NC(=O)c2cn(CC)c3cc(N4CCN(C)CC4)c(F)cc3c2=O)s1	0.62	i	i	-5.2*	i	i	i	i
CC(=O)OC(C(=O)NC1CCCCC1)c1ccc(Cl)c(Cl)c1 (configuration not stated)	-0.24	i	i	-10.9*	i	i	i	i
O=C(CSc1ncnc2scc(-c3ccccc3)c12)NC1CCS(=O)(=O)C1 (configuration not stated)	0	i	i	-6.16*	·	i	i	i
Cc1ccc(S(=O)(=O)NC(=O)Nc2ccc(C)cn2)cc1	-0.79	i	i	i	i	i	·	·
CC(C)OC(=O)CSc1nnc(CNc2nc(-c3ccccc3)cs2)n1C	-3.49	i	i	i	i	i	·	·
O=C(OCC(=O)N1CCCc2ccccc21)c1cnc(Cl)c(Cl)c1	-0.86	i	i	-5.67*	i	i	i	i
CNc1nc(NN)nc(Nc2ccccc2)n1	-1.01	i	i	i	i	i	·	·
COC(=O)C(C)Oc1ccc2c3c(c(=O)oc2c1)CCCCC3 (configuration not stated)	0.22	i	i	-5.16*	i	i	i	i
CCc1nnc(NS(=O)(=O)c2ccc(NC(=O)c3ccc(Br)cc3)cc2)s1	-0.07	i	i	-6.69*	i	i	36.4%*	i
COc1ccc(C(CCN2CCCC(C)C2)c2c(OC)cc(OC)c3c(-c4ccccc4)cc(=O)oc23)cc1 (configuration not stated)	-0.45	i	i	-5.66*	i	i	49.9%*	i
COc1ccccc1-c1nnc2n1N=C(C)CS2	0.71	i	i	i	i	i	·	·
CC(C)(C)n1nnnc1CN1C2CCC1CC(NC(=O)Nc1ccccc1)C2 (configuration not stated)	-0.19	i	i	i	i	i	·	·
Cc1ccc(C2N(c3ccc(Cl)c(Cl)c3)C(=O)C3CCCN32)o1 (configuration not stated)	-0.53	i	i	i	·	i	·	·
c1cnc(N2CCN(Cc3c[nH]c4ccccc34)CC2)nc1	-1.38	i	i	i	i	i	·	·
Cc1cc(C)c(NC(=O)CCCCCNC2CCCCC2)c(C)c1	-0.52	i	i	-5.23*	i	i	7.1%*	i
O=C(O)CC1=C(Nc2ccccc2)C(=O)N(c2ccccc2)C1c1ccc(F)cc1 (configuration not stated)	0.16	i	i	-6.4*	i	i	31.5%*	i
CCOC(=O)CSc1nnc(CNc2ccccc2Cl)n1-c1ccccc1	-3.28	i	i	-5.34*	i	i	i	i
Cn1c(SCC(=O)Nc2cccnc2Cl)nc2ccccc21	·	·	i	·	·	·	·	·
CSCCC(NC(=O)c1ccccc1)C(=O)NNC(=O)c1csc(N2CCOCC2)n1 (configuration not stated)	0.16	i	i	i	i	i	·	·
COc1ccccc1NC(=O)Cc1nnc(SCC(=O)NC2CCCCC2)n1C	-0.33	i	i	i	i	i	·	·
O=C(Nc1ccccc1N1CCOCC1)c1cccc(NS(=O)(=O)c2ccc(F)c(F)c2)c1	-1.22	i	i	-5.51*	i	i	i	i
SMILES	Kir21 inh	CHT PAM	ANO1 activ	CHT block	Rce1 inh	ANO1 block	CHT inh conf	HEK293 CHT ctr
O=c1c(-c2ccco2)[n+]([O-])c2ccccc2n1OCc1ccccc1[N+](=O)[O-]	1.63	i	i	i	i	i	·	·
Cc1nnc(SCc2ccc(F)cc2)n1NC/C=C/c1ccccc1	-5.06*	i	i	-7.09*	i	i	i	i
COc1cc(/C=C2/C(=O)c3cccc([N+](=O)[O-])c3C2=O)c(Br)cc1O	·	i	i	-7.2*	·	25*	43.4%*	i
Cn1c2c(c3ccccc31)CCN1CCC[C@]21c1ccccc1	-3.02	i	i	-5.12*	i	i	i	i
COc1cc2c(cc1OC)-c1cc(N3CCCc4ccccc43)nc(=O)n1CC2	-1.33	i	i	-6.32*	i	i	69.7%*	i
O=C(CCCn1cncn1)N1CCCC(N2CCN(c3ccccc3F)CC2)C1 (configuration not stated)	1.14	i	i	i	i	i	·	·
Cc1ccc2cc(C#N)c(N3CCN(C(=O)c4ccccc4)CC3)nc2c1	-0.36	i	i	-5.2*	i	i	i	i
O=[N+]([O-])c1ccc(COc2cccc(CNc3ccc(F)cc3)c2)cc1	-0.03	i	i	i	i	i	·	·
Cc1cccc(-c2nc(CN3CCCC(C(=O)NC4CCCC4)C3)c(C)o2)c1 (configuration not stated)	-0.4	i	i	-5.1*	i	i	i	i
Cc1ccc(-n2c(C)cc(=O)cc2C)c(C)c1	1.41	i	i	-5*	i	i	34.1%*	i
CCOC(=O)c1cccc(NC(=O)CSc2nnc(C)n2Cc2ccccc2)c1	-0.44	i	i	-6.9*	i	i	66.2%*	i
COc1ccc(Cl)cc1NC(=O)C(OC)c1ccccc1 (configuration not stated)	-0.12	i	i	i	i	i	·	·

From PubChem BioAssay
